In PubChem BioAssay AID2391 (Southern Research Specialized Biocontainment Screening …, 2010):
The campaign covered roughly 310,000 compounds. About 410 (0.13%) were called active. Another 2% or so got no clear call; they are omitted. The rule behind the calls is not given here. A selection follows. Potency and affinity values are given separately.

assay: RSV antiviral activity via CPE protection, HEp-2 cells, primary 10 µM value included (AID 2391); conditions: RSV-induced CPE inhibition, at 10 µM, stronger effect = higher value

CPE inhibition, inactive:
Cc1cc(NC(=O)CCC(=O)N(CC(=O)NCC2CCCO2)c2cccc(F)c2)no1 (stereo unspecified) 0.87%
CC(=O)NC1(C(F)(F)F)C(=O)Nc2c1c(=O)[nH]c(=O)n2-c1ccccc1 (stereo unspecified) -0.08%
CCCCCCC(=O)N1CCC(c2nc3c(nnn3Cc3ccccc3Cl)c(=O)[nH]2)CC1 -3.63%
Cc1ccc(Nc2ccc(S(=O)(=O)N3CCOCC3)cc2[N+](=O)[O-])cc1C 7.23%
CC1=Nc2cc(C(=O)N3CCCCC3)ccc2Sc2ccc(C)cc21 4.9%
CC1=Nc2cc(C(=O)N3CCCC3)ccc2Sc2ccc(C)cc21 3.72%
COc1ccc(N2CCN(c3nc(C)c(C)c(=O)[nH]3)CC2)cc1 1.02%
COCCOc1cc(NC(=O)CS(=O)CC(=O)N(C)C)c(Cl)cc1Cl (stereo unspecified) 1.9%
O=C(Nc1ccccc1)c1ccc(NC(=O)C2CC2)cc1 2.88%
O=C(Nc1ccc(Nc2ccccc2)cc1)C1CC1 0.83%
CNC(=O)CO/N=C/c1ccc(N(C)C)cc1 2.24%
COc1ccc2cc(CN(Cc3cccnc3)S(=O)(=O)c3ccccc3)c(=O)[nH]c2c1 5.1%
CCCNC(=O)c1cc(S(=O)(=O)N2CCCCC2)ccc1N1CCOCC1 -0.63%
CCC(=O)Nc1nonc1-c1nc2ccccc2n1CC(C)C 4.88%
CCn1c(-c2nonc2NC(=O)c2ccccc2)nc2ccccc21 -1.62%
CC(C)NC(=O)CSc1ccccc1C(=O)NNC(=O)Cn1ccc(C(F)(F)F)n1 -1.83%
CCOc1ccc(C(C)=O)cc1CN1C(=O)NC2(CCCCCC2)C1=O -0.88%
CCOC(=O)c1nn(-c2ccccc2)c(=O)cc1OCC(=O)Nc1cc(C)ccc1OC 0.86%
O=C(NCc1cccs1)C1CCN(C(=O)NCc2ccccc2)CC1 0.51%
COc1cc2c3c(c1)/C(=C1/SC(=S)NC1=O)C(=O)N3C(C)(C)C=C2C 17.4%
CCN1C(=O)/C(=C2/C(=O)N3c4c(cc(OC(C)=O)cc42)C(C)=CC3(C)C)SC1=S 7.27%
Cc1ccc(OCCNC(=O)CCc2ccccc2)cc1C -0.93%
CCc1nccn1S(=O)(=O)c1ccc2ccccc2c1 1.31%
O=C(N/N=C/c1cccnc1)c1cc(C2CC2)nc2ccccc12 1.57%
C/C(N)=C(/C#N)C(=O)CSc1cc(C)c2ccccc2n1 12.3%
Cc1cc(C)c2nc(SCC#N)cc(C)c2c1 11.1%
CC(C)S(=O)(=O)CC(=O)c1ccc(Cl)cc1 1.72%
O=C(Cn1c2ccccc2c2nc3n(c(=O)c21)CCS3)Nc1ccccc1 0.68%
Cc1ccc(C(=O)Nc2ccc3c(c2)C(=O)NC3=O)cc1 3.34%
COc1cc(OC)cc(-c2nnc(SCc3c(F)cccc3Cl)o2)c1 9.5%
COc1cc(-c2nnc(SCc3ccccc3Cl)o2)cc(OC)c1OC 10.5%
CCc1nn(CC(=O)NCCCN(Cc2ccccc2)C(C)C)c(=O)c2cc3sccc3n12 3.25%
CC(OC(=O)CSc1ccc(F)cc1)C(=O)NC1(C#N)CCCCC1 (stereo unspecified) 1.61%
CC(C)(C)SCCNS(=O)(=O)c1ccccc1 2.31%
COc1ccc(C(=O)N/C(=C/c2cccs2)C(=O)NN)cc1OC 0.82%
COc1ccc(/C=C(/NC(=O)c2ccccc2)c2nc3ccccc3[nH]2)cc1OC 1.75%
O=C(N/C(=C/c1cccs1)c1nc2ccccc2[nH]1)c1ccccc1 -0.44%
Cc1ccc(C(=O)N/C(=C\c2cccs2)c2nc3ccccc3[nH]2)cc1 1.69%
Cc1cc(C)c(C(=O)Nc2ccc(S(=O)(=O)Nc3onc(C)c3C)cc2)c(C)c1 0.27%
Cc1ccc2oc(C(=O)Nc3ccc(S(=O)(=O)Nc4onc(C)c4C)cc3)cc(=O)c2c1 1.61%
Cc1ccc2c(=O)cc(C(=O)Nc3ccc(S(=O)(=O)Nc4onc(C)c4C)cc3)oc2c1 1.69%
Cc1ccc2oc(C(=O)Nc3ccc(S(=O)(=O)Nc4ncccn4)cc3)c(C)c2c1 1.95%
O=C(N/N=C/c1cc2c(cc1Cl)OCO2)c1cccc(Br)c1 0.51%
COc1ccc(C(c2nnnn2Cc2ccccc2)N2CCN(c3nc4ccccc4s3)CC2)cc1OC (stereo unspecified) 8.79%
CNC(=O)NC(=O)COC(=O)/C=C/c1cccc(Br)c1 4.26%
COC(=O)c1cccc(CSc2nc(-c3ccccc3)c(C#N)c(=O)[nH]2)c1 -0.22%
N#CCSc1ncnc2ccccc12 0.16%
O=C(COc1ncnc2ccccc12)NCCc1ccccc1 4.07%
O=C(COc1ncnc2ccc(Br)cc12)NC1CCCC1 -0.78%
c1ccc(OCCOc2ncnc3ccccc23)cc1 2.27%
c1ccc(CSc2ncnc3ccccc23)cc1 -0.1%
COCCNC(=O)COc1ncnc2ccc(Br)cc12 0%
CCOC(=O)c1c(C)c(C(=O)Nc2ccc3c(c2)OCCO3)c(C)n1C -0.46%
N#Cc1nc(-c2ccco2)oc1NCc1ccco1 1.01%
O=C(COc1ccccc1)Nc1ccccc1C(=O)NCc1ccco1 -0.74%
CC1CCc2[nH]c3ccc(C(=O)N(C)CC(=O)Nc4ccc(F)cc4)cc3c2C1 (stereo unspecified) 5.53%
COc1ccc(NC(=O)CN(C)C(=O)c2ccc3[nH]c4c(c3c2)CC(C)CC4)cc1 (stereo unspecified) 6.52%
CCOc1cccc2c1OC1(C)CC2NC(=O)N1c1ccc(OC)cc1 (stereo unspecified) 0.71%
C=CCN(c1ccc(F)cc1)S(=O)(=O)c1cc(C(=O)OCC(=O)N(C)C2CCS(=O)(=O)C2)ccc1Cl (stereo unspecified) 0.97%
CCC(=O)NC(=S)Nc1ccc(NC(=O)COc2ccccc2)cc1 -0.96%
CCC(=O)NC(=S)Nc1ccc(NC(=O)COc2ccc(Cl)cc2Cl)cc1 3.92%
